Screening data deposited in PubChem BioAssay by National Center for Advancing Translational Sciences (NCATS).
Luc counter – blocks Kinase-Glo luciferase, a counter-screen artifact | Q27757 | Kinase-Glo luciferase, ATP luminescence, 8 min | Potency, µM (series often up to 38.3 µM), inactives show at the highest dose activity change, negative = inhibition, actives largely listed as inhibitors | 0.28% of 200,000 active | AID 1379; also: % is scaled to controls: 0 for no effect and ±100 for the full control effect; nearly all actives have a fitted effect of over 60% in size
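Luminescence was the read-out, taken after 8-minute incubation at ambient temperature. Luciferase turned over luciferin with 10 uM ATP in imidazole pH 7.2 buffer containing KCl, MgCl2, Tween 20 and BSA.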
SMN2 splice enh – increases expression of the SMN2 splice variant; HEK293 SMN2-luciferase splicing reporter, luminescence, 30-36 h; Potency, µM (titrated, usually from 46.1 µM), without a hit: at the highest dose activity change, positive = activation, most hits filed as activators; 2.8% of 210,000 active; AID 1458; also: % of control where 0% means no effect; nearly all actives have a fitted effect of over 55% in size
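qHTS luciferase splicing reporter: luminescence rises when SMN2 exon 7 is included in transfected HEK293 cells. Compound exposure lasted 30-36 h at 37C, with 4.5 mM final sodium butyrate as control, followed by a ONE-Glo read.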
NPC1 promoter act – NPC1 promoter activation; Huh7 NPC1 promoter luciferase reporter, 24 h; Potency, µM (highest dose often 9.22 µM), for inactives: at the highest dose activation, actives largely listed as activators; 2.4% of 320,000 active; also: % of control where 0% means no effect; nearly all actives have a fitted effect of over 60% in size
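Huh7 reporter cells (NPC1 promoter driving luciferase) are dosed with compound for 24 h at 37 °C, 5% CO2; luciferase detection reagent is then added and luminescence measured after 10 min at ambient temperature.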
FLuc counter – firefly luciferase modulation, counter-screen for miR-21 project. P08659. purified FLuc, Km substrates, luminescence inhibition. Potency, µM (series often up to 57.5 µM), inactives show at the top dose activity change, negative = inhibition, actives largely listed as inhibitors. 6.9% of 360,000 active;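 also: plate controls were vehicle for no effect and reference inhibitor for full effect; nearly all actives have a fitted effect of over 55% in size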
Target sequence (P08659 whole entry, looked up): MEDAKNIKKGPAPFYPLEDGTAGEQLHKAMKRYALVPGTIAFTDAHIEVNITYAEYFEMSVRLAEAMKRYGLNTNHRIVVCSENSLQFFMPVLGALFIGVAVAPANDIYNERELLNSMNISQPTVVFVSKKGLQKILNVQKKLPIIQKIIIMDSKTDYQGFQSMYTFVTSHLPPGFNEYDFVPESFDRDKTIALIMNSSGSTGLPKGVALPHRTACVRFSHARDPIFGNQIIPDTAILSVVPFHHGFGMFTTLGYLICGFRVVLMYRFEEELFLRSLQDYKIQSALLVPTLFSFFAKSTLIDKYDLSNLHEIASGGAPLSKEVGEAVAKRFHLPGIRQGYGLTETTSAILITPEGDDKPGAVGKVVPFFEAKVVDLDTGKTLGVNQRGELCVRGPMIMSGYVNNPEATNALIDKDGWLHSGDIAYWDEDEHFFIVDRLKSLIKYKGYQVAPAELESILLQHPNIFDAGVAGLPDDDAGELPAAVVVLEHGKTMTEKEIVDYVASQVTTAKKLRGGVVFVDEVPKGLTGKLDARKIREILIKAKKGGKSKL
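Purified P. pyralis luciferase, 10 nM final, with Km-level 10 uM D-luciferin and 10 uM ATP in 50 mM Tris acetate pH 7.5, 10 mM Mg acetate, 0.01% Tween-20, 0.05% BSA; 6-point qHTS titration about 60 µM downward; luminescence read.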
Rab9 promoter act – activates the Rab9 promoter. Huh7 Rab9 promoter-luciferase reporter, luminescence, 24 h. Potency, µM (titrated, usually from 9.22 µM), for inactives: top-dose activation, negative = inhibition, hits mostly activators. 2.8% of 320,000 active; also: % of control where 0% means no effect; nearly all actives have a fitted effect of over 60% in size
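Measured in stably transfected Huh7 cells bearing a Rab9 promoter–luciferase construct: 24 h compound treatment at 37 °C, followed by luminescence detection.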
ELG1 genotoxic – inducers of genotoxicity in HEK293T ELG1-luciferase cells; HEK293T ELG1-luciferase reporter, luminescence, 16 h; Potency, µM (titrated, usually from 46 µM), without a hit: at the highest dose activity change, positive = activation, actives largely listed as activators; 1.3% of 330,000 active; also: % of control where 0% means no effect; nearly all actives have a fitted effect of over 60% in size
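Cells (2,000/well) expressing the ELG1-luciferase fusion are dosed by pin tool and kept 16 hr at 37 °C, 5% CO2. Signal comes from ONE-Glo luciferase reagent after 30 min at room temperature.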
* = called active by the depositor; ? = inconclusive; nt = not tested or not shown; [ ] = another dose, or the depositor's remark. A selection: hits, their analogues and other compounds. The true share with any hit is near 7.3%. Calls follow the shape of the dose curve; as a rule, active = well fitted curve in the direction sought with a large enough effect; inconclusive = small, poorly fitted or top-dose-only effect, or another doubt; inactive = no such curve, though single readings can be large; an effect the other way counts as inactive or inconclusive. Potency is read from the fitted curve at half-maximal effect.

SMILES	Luc counter	SMN2 splice enh	NPC1 promoter act	FLuc counter	Rab9 promoter act	ELG1 genotoxic
COc1ccc(-c2c(C)nc(N)nc2-c2ccc(OC)cc2O)cc1	nt	nt	2%	3%	14%	0%
COc1ccccc1/C=N/NC(=O)c1ccc2c(c1)OCO2	nt	nt	12%	6.7µM*	18%	8%
Cc1cc(C)n(-c2nnc(NCc3ccc(Cl)cc3)nn2)n1	-1%	-38%	-5%	-15%	4%	7%
O=C(CN1C(=O)c2cccc([N+](=O)[O-])c2C1=O)OCC(=O)N1CCCCC1	nt	nt	8%	8.5µM*	21%	-3%
Cc1ccc(NCCC(=O)c2ccc(Cl)c(Cl)c2)cc1	-5%	-1%	1%	-3%	12%	3%
Cc1ccc(C(=O)Cn2nnc3ccccc32)cc1C	0%	?	1.4µM*	4.8µM*	0.79µM*	?
Cc1ccc(C(=O)Nc2ccc(N3CCCC3)cc2)cc1	-7%	11µM*	?	?	1.8µM*	?
Cc1cc2c(=O)oc(-c3ccc(F)cc3)nc2s1	-3%	nt	-6%	0%	-6%	-10%
COc1ccc(-c2nc3cccc(C)n3c2NCc2ccco2)cc1OC	2%	21%	6%	9.5µM*	4%	-12%
O=C(COC(=O)C12CC3CC(CC(O)(C3)C1)C2)Nc1cccc(Br)c1	nt	nt	1%	13µM*	-2%	2%
Nc1ccc2nc(-c3ccc(O)cc3)sc2c1	nt	1.4µM*	nt	0.3µM*	nt	nt
Cc1c(C)c2ccc(O)c(CN3CCCC3)c2oc1=O	nt	nt	-7%	0%	-5%	-4%
COC(=O)c1nnn(-c2nonc2N)c1CN1CCCC1	nt	nt	5%	1%	-1%	-3%
CC(C)c1ccc(NC(=O)c2ccc(CN3CC(=O)N4CCCCC4C3=O)cc2)cc1 (stereo not drawn)	nt	nt	nt	11µM*	nt	nt
CC(Nc1ccc(F)cc1)=[N+](C)CCNS(=O)(=O)c1ccc(Cl)cc1	nt	nt	-1%	3%	-3%	-4%
CCOC(=O)c1sc(NC(=O)c2cccs2)nc1C	?	?	?	2.4µM*	?	?
NC(=O)[C@@H]1CC2(CC(c3cccc(NC(=O)COc4ccc(Cl)cc4)c3)=NO2)CN1C(=O)c1ccccc1 (stereo partly drawn)	nt	nt	0%	15µM*	0%	-5%
O=C(Cc1ccccc1)N/N=C/c1ccccc1OCc1ccc(Cl)cc1	0%	7%	13%	-11%	3%	13%
O=C(/C=C/c1ccc2c(c1)OCO2)Nc1cccnc1	-22%	13µM*	2.2µM*	2.4µM*	1.3µM*	3.7µM*
O=C(CN1CCN(c2cccc(Cl)c2)CC1)Nc1ccc([N+](=O)[O-])cc1C(=O)Nc1ccccc1F	0%	-26%	-1%	2%	-1%	-8%
Cc1ccc(NC(=O)NC2CCCCC2)cc1Cl	-1%	13µM*	3.2µM*	?	?	3.7µM*
O=C(CSc1nccn1Cc1ccco1)Nc1ccc(F)cc1	nt	nt	-3%	-13%	3%	?
N/C(Cc1ccc([N+](=O)[O-])cc1)=N\OC(=O)c1ccco1	-2%	nt	-1%	-3%	-3%	0%
Cc1nc2ccccn2c1C(=O)N/N=C/c1ccc([N+](=O)[O-])o1	-1%	-37%	-9%	-6%	-6%	-7%
COc1ccc(NC(=O)c2ccco2)cc1NC(=O)c1cccs1	3%	4.5µM*	-1%	-13%	-6%	1%
COc1ccc(Nc2nc(C(=O)NCc3ccco3)cs2)cc1	nt	nt	-3%	?	-6%	-3%
CCCCSc1nnc(-c2c[nH]c3ccccc23)n1C	-4%	-9%	?	15µM*	?	?
